# Laboratory results: article PMC7862700, “An all-to-all approach to the identification of sequence-specific readers for epigenetic DNA modifications on cytosine”
# Legend:
# Test in all cases: DAPPL (digital affinity profiling via proximity ligation, sequencing); 10 mM Tris-HCl pH 7.5, 50 mM NaCl, 1 mM DTT, 4% glycerol, room temperature, 30 min; GST-TFs on glutathione beads, 16-mer random dsDNA library, 0.1% formaldehyde crosslink after washing; high values mean tight binding
# Conditions in all cases: protein: recombinant; tags: N-terminal GST; dsDNA, one strand shown
# FLI1 = molecular target: T1, FLI1 (Homo sapiens, UniProt Q01543 1-452)
# T1 sequence: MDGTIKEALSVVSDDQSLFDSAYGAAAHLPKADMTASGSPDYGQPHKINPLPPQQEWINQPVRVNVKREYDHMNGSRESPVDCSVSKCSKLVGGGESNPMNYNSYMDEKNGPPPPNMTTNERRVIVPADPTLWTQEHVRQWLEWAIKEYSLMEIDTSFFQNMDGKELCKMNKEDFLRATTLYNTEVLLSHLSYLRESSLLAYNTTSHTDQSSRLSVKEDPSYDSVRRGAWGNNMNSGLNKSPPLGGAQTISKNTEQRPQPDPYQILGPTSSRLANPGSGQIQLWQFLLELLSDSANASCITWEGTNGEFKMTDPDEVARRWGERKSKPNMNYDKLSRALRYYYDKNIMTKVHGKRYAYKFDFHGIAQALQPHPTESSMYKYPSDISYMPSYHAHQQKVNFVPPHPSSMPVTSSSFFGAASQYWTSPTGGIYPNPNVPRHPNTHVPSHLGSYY
# Procedure, shortened: (§1)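 Binding signal is defined as a hexamer's read frequency for one factor over its frequency for the tag-only sample. To obtain reads, GST-fused human transcription factors were expressed in yeast, captured on glutathione beads, barcoded with DNA and pooled with that sample. Pools met 200 nmole of a 16-mer random double-stranded DNA library in Tris/NaCl/DTT/glycerol buffer for 30 min at room temperature before washing, 0.1% formaldehyde crosslinking, proximity ligation (BsaI/T4 ligase, 1 h, 37 °C), PCR and Illumina NextSeq500 sequencing.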
# ELK1 = molecular target: T2, ELK1 (Homo sapiens, UniProt P19419 1-428)
# T2 sequence: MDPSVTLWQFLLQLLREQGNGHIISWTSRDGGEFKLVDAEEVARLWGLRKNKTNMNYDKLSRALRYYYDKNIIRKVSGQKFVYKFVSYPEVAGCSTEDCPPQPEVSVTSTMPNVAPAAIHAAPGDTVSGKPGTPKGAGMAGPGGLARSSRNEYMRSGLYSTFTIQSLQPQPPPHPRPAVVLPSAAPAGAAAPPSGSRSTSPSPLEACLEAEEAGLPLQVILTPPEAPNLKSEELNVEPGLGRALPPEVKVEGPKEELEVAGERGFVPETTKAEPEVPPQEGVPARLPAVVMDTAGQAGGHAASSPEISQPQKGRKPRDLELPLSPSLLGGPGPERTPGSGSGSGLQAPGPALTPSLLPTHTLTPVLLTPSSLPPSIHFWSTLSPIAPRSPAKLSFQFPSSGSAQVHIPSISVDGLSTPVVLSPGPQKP
# Procedure, shortened: as §1
# GABPA = molecular target: T3, GABPA (Homo sapiens, UniProt Q06546 1-454)
# T3 sequence: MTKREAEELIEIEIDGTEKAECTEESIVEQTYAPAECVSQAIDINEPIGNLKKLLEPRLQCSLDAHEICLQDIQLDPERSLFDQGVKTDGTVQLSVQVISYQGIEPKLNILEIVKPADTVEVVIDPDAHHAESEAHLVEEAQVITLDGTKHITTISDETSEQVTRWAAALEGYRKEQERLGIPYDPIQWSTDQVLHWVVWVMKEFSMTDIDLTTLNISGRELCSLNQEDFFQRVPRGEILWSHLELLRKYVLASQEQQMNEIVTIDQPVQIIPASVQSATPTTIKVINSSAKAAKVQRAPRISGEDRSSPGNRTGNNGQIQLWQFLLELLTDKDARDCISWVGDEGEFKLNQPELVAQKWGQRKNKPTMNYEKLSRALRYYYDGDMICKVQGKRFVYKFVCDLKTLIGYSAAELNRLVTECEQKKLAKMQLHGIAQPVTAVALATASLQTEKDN
# Procedure, shortened: as §1
# ELF1 = ELF1 (Homo sapiens, UniProt P32519 1-619)
# Sequence of ELF1 (P32519 whole entry): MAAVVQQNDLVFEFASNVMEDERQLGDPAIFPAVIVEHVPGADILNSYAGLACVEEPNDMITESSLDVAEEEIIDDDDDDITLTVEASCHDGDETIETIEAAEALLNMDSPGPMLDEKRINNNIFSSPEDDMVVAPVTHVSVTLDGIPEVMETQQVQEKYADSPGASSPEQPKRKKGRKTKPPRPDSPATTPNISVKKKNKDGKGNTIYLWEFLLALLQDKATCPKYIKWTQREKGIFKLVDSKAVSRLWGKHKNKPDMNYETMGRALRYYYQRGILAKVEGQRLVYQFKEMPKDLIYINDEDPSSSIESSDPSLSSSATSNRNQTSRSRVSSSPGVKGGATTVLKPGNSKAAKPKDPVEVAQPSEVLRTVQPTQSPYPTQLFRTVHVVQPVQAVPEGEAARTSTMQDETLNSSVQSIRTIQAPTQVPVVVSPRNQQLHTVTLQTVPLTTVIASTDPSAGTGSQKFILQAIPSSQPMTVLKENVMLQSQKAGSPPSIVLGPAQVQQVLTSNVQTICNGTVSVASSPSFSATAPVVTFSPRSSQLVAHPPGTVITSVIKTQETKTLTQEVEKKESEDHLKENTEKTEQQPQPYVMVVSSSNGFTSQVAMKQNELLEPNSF
# Procedure, shortened: as §1
# EHF = molecular target: T4, EHF (Homo sapiens, UniProt Q9NZC4 1-300)
# T4 sequence: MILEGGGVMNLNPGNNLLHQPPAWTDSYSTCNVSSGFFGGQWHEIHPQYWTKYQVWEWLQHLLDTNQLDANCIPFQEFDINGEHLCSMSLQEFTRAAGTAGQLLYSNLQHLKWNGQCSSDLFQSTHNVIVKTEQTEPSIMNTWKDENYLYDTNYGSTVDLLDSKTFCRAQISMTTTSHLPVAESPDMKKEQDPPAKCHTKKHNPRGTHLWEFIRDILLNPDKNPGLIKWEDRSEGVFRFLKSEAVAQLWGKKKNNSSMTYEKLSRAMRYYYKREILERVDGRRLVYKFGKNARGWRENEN
# Procedure, shortened: as §1
# SPI1 = SPI1 (Homo sapiens, UniProt P17947 1-270)
# Procedure, shortened: as §1
# SPIB = SPIB (Homo sapiens, UniProt Q01892 1-262)
# Sequence of SPIB (Q01892 whole entry): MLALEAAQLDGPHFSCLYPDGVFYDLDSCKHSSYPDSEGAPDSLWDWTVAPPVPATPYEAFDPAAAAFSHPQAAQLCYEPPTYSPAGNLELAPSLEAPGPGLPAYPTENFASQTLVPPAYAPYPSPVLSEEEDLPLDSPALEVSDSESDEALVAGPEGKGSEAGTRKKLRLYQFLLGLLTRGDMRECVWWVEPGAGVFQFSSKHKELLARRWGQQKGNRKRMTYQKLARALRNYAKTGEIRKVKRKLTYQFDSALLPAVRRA
# Procedure, shortened: as §1
# ELK3 = molecular target: T5, ELK3 (Homo sapiens, UniProt P41970 1-407)
# T5 sequence: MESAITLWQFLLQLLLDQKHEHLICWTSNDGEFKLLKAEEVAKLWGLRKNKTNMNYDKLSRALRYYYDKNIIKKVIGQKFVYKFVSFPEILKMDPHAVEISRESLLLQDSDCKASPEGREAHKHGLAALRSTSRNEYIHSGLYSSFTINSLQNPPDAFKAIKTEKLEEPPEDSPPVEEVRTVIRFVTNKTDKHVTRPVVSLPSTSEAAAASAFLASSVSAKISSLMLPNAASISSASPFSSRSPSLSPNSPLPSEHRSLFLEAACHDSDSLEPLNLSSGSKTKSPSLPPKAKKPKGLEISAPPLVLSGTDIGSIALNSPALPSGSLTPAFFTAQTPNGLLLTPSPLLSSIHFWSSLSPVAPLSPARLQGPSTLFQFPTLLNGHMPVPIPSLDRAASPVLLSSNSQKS
# Procedure, shortened: as §1
# ETV5 = ETV5 (Homo sapiens, UniProt P41161 1-510)
# Sequence of ETV5 (P41161 whole entry): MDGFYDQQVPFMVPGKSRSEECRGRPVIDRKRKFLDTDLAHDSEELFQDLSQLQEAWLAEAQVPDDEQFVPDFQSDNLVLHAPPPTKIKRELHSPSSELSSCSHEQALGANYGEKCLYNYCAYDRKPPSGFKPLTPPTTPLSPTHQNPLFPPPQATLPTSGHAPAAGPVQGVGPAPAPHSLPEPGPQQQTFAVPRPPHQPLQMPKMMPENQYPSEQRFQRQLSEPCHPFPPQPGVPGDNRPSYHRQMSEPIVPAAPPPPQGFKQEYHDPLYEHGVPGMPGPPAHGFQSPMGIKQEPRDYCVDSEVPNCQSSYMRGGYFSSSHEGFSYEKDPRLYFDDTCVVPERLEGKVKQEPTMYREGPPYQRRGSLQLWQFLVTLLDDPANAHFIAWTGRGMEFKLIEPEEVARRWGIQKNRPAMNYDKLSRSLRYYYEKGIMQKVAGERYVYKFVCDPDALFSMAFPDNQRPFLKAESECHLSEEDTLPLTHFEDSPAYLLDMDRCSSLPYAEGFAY
# Procedure, shortened: as §1
# ELF4 = ELF4 (Homo sapiens, UniProt Q99607 1-663)
# Sequence of ELF4 (Q99607 whole entry): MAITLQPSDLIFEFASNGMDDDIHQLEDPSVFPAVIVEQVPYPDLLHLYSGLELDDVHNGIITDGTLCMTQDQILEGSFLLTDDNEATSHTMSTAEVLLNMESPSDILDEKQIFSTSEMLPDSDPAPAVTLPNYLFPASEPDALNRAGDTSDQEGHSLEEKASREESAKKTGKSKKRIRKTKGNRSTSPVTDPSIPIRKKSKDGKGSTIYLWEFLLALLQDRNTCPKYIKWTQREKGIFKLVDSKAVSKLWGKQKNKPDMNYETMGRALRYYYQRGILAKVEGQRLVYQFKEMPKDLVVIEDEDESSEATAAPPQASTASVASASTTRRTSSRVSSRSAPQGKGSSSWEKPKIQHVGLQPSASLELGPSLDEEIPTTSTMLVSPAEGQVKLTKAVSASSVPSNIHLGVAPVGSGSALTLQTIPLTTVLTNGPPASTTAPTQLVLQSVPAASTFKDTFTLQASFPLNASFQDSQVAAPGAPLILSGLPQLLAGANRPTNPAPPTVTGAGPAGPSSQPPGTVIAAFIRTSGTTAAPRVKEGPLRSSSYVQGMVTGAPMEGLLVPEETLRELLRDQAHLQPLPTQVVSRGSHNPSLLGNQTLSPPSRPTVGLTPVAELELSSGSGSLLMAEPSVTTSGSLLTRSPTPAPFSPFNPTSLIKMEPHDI
# Procedure, shortened: as §1
# ETV2 = molecular target: T6, ETV2 (Homo sapiens, UniProt O00321 1-342)
# T6 sequence: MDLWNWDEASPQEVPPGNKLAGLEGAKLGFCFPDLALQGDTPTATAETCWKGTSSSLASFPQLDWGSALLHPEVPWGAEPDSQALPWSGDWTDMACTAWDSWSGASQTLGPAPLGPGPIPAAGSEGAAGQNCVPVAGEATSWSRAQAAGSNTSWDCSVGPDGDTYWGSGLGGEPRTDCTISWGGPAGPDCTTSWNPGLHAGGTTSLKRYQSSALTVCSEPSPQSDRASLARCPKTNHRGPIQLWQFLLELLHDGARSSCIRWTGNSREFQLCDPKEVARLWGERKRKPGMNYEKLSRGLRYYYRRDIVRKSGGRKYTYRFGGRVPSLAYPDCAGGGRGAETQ
# Procedure, shortened: as §1
# ETV1 = ETV1 (Homo sapiens, UniProt P50549 1-477)
# Sequence of ETV1 (P50549 whole entry): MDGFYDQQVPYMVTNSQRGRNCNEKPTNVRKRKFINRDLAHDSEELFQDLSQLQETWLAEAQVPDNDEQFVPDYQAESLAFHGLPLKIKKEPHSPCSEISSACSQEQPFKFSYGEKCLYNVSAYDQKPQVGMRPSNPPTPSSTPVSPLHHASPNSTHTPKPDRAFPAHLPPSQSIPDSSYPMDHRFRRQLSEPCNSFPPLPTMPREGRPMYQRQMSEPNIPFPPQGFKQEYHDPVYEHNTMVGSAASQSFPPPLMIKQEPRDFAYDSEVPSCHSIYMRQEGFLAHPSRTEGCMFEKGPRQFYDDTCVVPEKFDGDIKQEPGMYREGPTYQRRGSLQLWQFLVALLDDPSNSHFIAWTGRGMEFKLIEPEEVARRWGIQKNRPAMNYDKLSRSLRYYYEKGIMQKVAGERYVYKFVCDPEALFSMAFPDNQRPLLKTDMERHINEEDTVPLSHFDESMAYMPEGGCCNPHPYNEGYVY
# Procedure, shortened: as §1
# ERF = molecular target: T7, ERF (Homo sapiens, UniProt P50548 1-548)
# T7 sequence: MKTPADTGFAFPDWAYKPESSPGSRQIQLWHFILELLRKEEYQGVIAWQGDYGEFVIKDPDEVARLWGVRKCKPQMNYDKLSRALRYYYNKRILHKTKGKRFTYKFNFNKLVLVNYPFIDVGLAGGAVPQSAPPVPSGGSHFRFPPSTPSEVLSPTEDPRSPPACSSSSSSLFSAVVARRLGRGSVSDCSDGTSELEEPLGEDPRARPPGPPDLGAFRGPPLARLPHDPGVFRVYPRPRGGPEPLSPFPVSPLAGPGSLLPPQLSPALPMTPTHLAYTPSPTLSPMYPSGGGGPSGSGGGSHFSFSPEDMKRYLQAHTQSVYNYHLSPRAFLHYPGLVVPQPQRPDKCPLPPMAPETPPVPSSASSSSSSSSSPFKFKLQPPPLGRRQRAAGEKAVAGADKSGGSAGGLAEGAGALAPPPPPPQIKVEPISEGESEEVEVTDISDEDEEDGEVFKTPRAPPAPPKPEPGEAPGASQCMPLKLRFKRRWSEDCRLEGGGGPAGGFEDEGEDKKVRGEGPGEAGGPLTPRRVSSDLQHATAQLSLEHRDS
# Procedure, shortened: as §1
# ETV3L = molecular target: T8, ETV3L (Homo sapiens, UniProt Q6ZN32 1-361)
# T8 sequence: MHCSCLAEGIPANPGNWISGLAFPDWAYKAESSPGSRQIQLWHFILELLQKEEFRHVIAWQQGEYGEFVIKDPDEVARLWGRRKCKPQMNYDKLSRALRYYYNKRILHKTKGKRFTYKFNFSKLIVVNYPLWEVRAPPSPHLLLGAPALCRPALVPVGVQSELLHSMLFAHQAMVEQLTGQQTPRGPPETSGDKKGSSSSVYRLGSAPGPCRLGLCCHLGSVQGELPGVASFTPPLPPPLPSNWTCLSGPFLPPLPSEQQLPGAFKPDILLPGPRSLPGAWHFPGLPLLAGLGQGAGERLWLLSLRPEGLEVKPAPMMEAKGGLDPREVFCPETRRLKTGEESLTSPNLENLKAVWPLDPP
# Procedure, shortened: as §1
# ETS2 = molecular target: T9, ETS2 (Homo sapiens, UniProt P15036 1-469)
# T9 sequence: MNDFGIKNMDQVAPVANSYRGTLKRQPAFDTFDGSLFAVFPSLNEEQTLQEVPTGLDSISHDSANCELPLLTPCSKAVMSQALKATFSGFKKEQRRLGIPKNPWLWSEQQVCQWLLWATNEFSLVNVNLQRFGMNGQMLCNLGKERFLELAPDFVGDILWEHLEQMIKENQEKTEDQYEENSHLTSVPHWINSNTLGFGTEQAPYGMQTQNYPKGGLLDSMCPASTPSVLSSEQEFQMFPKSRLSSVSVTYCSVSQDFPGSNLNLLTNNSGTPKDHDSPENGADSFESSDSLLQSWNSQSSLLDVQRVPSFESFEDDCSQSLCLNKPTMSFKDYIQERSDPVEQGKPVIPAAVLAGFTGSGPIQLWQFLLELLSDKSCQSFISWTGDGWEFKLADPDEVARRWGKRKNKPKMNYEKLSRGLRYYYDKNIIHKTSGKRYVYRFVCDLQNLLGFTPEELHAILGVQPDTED
# Procedure, shortened: as §1
# ETV7 = molecular target: T10, ETV7 (Homo sapiens, UniProt Q9Y603 1-341)
# T10 sequence: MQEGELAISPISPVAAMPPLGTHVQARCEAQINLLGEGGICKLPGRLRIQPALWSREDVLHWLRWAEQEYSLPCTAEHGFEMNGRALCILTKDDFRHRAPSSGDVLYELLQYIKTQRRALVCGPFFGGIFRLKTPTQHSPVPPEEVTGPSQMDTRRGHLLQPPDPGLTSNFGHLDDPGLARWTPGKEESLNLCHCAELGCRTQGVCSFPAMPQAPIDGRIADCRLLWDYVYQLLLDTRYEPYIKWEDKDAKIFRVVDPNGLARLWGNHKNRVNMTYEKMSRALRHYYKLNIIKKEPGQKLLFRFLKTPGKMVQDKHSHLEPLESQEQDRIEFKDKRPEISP
# Procedure, shortened: as §1
# ETV3 = molecular target: T11, ETV3 (Homo sapiens, UniProt P41162-2 1-143)
# T11 sequence: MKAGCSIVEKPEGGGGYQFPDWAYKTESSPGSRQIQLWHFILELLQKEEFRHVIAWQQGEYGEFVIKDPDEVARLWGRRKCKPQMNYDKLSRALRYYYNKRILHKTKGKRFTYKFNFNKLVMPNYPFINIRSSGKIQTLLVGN
# Procedure, shortened: as §1
# ETV6 = ETV6 (Homo sapiens, UniProt P41212 1-452)
# Sequence of ETV6 (P41212 whole entry): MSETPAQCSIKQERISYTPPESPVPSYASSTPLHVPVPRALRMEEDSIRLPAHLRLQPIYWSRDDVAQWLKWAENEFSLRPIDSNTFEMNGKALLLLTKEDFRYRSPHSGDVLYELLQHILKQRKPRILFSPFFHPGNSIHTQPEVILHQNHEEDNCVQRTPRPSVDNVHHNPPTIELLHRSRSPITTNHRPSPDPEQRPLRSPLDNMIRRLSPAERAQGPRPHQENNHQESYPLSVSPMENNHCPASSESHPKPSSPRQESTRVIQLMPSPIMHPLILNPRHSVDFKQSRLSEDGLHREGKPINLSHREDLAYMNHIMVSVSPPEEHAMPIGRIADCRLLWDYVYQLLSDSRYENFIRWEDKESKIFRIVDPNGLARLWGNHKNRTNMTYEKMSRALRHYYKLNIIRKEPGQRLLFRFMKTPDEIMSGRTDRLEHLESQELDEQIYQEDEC
# Procedure, shortened: as §1
sequence,measurement,setting,value
TTGTCA,binding signal,FLI1,"1.1 fold enrichment (6-mer frequency, TF over GST control)"
same,binding signal,ELK1,"1.04 fold enrichment (6-mer frequency, TF over GST control)"
same,binding signal,GABPA,"1.08 fold enrichment (6-mer frequency, TF over GST control)"
same,binding signal,ELF1,"1.13 fold enrichment (6-mer frequency, TF over GST control)"
same,binding signal,EHF,"1.11 fold enrichment (6-mer frequency, TF over GST control)"
same,binding signal,SPI1,"1.16 fold enrichment (6-mer frequency, TF over GST control)"
same,binding signal,SPIB,"1.21 fold enrichment (6-mer frequency, TF over GST control)"
same,binding signal,ELK3,"1.13 fold enrichment (6-mer frequency, TF over GST control)"
same,binding signal,ETV5,"1.05 fold enrichment (6-mer frequency, TF over GST control)"
same,binding signal,ELF4,"1.14 fold enrichment (6-mer frequency, TF over GST control)"
same,binding signal,ETV2,"1.02 fold enrichment (6-mer frequency, TF over GST control)"
same,binding signal,ETV1,"1.15 fold enrichment (6-mer frequency, TF over GST control)"
same,binding signal,ERF,"1.3 fold enrichment (6-mer frequency, TF over GST control)"
same,binding signal,ETV3L,"1.17 fold enrichment (6-mer frequency, TF over GST control)"
same,binding signal,ETS2,"1.11 fold enrichment (6-mer frequency, TF over GST control)"
same,binding signal,ETV7,"1.2 fold enrichment (6-mer frequency, TF over GST control)"
same,binding signal,ETV3,"1.16 fold enrichment (6-mer frequency, TF over GST control)"
same,binding signal,ETV6,"1.07 fold enrichment (6-mer frequency, TF over GST control)"
